Among the data in PubChem BioAssay are composite z-score and z-score values, retold here.

SMILES strings stand for the structures. Activity calls are given as the source filed them.

For experiment [1], the system named is Plasmodium falciparum Sir2 (PF13_0152, Sir2A). Nature of the experiment: Plasmodium falciparum Sir2A binding compounds – biochemical, small-molecule microarray, 635 nm fluorescence, primary screen (AID 1098).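 Also: score merges spot fluorescence intensity with its signal-to-noise ratio.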 The settings on record: fluorescence 635 nm, higher = more signal.
The nature of experiment [2]: probe aDKK1 binding to arrayed compounds – biochemical, biotinylated probe, 635/667 nm fluorescence, primary screen (AID 1099).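 Also: score merges 667nm spot fluorescence with signal to noise across triplicate slides.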 Particulars: small-molecule microarray, higher = more signal.
Experiment [3] in a line: probe aCHRDL2 binding to arrayed compounds – biochemical, biotinylated probe, 635/667 nm fluorescence, primary screen (AID 1100). Particulars: small-molecule microarray, higher = more signal.
Experiment [4] is described as follows: change in splice reporter luminescence, either direction, cell-based, HEK293, spliceosome inhibition project, primary screen (AID 1101).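 Also: HEK293 cells carrying a splicing-competent luciferase reporter gene; test concentration not given here.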 Particulars: HEK293 splicing luciferase reporter, 24 h, higher = more signal, called active from +8 up or from −8 down. In general terms: A reporter such as luciferase makes a cellular process visible.
Experiment [5] has as its target Fibroblast growth factor 10 (Homo sapiens) (UniProt O15520). The experiment is described as follows: compounds binding fibroblast growth factor 10 – biochemical, small-molecule microarray, 635 nm fluorescence, primary screen (AID 1102). The settings on record: FGF10 binding, fluorescence 635 nm, higher = more signal.
In experiment [6] the test system is glycogen synthase kinase-3 (GSK3A per assay name; protocol says GSK3B). The experiment is described as follows: compounds binding glycogen synthase kinase-3 – biochemical, small-molecule microarray, 635 nm fluorescence, GSK3A, primary screen (AID 1103). Also: the record names both GSK3A and GSK3B. The settings on record: fluorescence 635 nm, higher = more signal.
The target of experiment [7] is Epidermal growth factor receptor (Homo sapiens) (UniProt P00533). Nature of the experiment: compounds binding epidermal growth factor receptor – biochemical, small-molecule microarray, 635 nm fluorescence, primary screen (AID 1104).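 Also: score merges 667 nm emission intensity with spot signal to noise over triplicate slides.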 The settings on record: EGFR binding, higher = more signal.
Epidermal growth factor receptor (Homo sapiens), sequence (P00533 whole entry, looked up): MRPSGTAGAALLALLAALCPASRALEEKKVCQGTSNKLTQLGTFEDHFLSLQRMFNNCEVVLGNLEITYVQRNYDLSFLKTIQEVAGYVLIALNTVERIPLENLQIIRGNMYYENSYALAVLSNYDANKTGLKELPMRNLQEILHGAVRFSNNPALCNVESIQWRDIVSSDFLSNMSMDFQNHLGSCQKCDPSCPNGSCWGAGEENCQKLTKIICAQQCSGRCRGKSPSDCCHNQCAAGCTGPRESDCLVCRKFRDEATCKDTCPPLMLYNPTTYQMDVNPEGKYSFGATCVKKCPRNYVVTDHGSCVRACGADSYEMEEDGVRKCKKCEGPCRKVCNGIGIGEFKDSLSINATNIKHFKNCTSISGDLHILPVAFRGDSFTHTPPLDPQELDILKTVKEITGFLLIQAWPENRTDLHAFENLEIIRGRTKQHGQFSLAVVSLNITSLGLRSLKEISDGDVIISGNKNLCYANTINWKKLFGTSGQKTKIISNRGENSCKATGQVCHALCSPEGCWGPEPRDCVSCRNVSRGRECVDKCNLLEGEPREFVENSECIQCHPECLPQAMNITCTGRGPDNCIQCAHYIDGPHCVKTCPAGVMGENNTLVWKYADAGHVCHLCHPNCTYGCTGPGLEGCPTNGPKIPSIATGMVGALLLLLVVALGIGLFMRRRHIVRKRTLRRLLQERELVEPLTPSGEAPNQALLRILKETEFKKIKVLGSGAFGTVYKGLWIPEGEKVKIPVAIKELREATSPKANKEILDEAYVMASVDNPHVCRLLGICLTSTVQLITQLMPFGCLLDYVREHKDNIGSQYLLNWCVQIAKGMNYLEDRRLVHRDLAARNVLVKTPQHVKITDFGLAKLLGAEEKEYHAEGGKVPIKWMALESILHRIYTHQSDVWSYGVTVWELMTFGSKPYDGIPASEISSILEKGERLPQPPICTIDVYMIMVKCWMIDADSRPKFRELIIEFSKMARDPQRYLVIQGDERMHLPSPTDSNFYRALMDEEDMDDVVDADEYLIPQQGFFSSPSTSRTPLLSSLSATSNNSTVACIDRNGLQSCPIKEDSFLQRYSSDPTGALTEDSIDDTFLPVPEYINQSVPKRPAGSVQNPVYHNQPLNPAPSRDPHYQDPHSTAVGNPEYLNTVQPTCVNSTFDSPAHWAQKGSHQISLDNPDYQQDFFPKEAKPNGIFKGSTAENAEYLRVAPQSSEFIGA
In experiment [8] the target is Follistatin-related protein 3 (Homo sapiens) (UniProt O95633). Nature of the experiment: compounds binding follistatin-related protein 3 – biochemical, small-molecule microarray, 635 nm fluorescence, primary screen (AID 1105).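 Also: score merges emission near 667 nm and signal to noise per printed spot across three slides.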 The settings on record: FSTL3 binding, higher = more signal.
Follistatin-related protein 3 (Homo sapiens), sequence (O95633 whole entry, looked up): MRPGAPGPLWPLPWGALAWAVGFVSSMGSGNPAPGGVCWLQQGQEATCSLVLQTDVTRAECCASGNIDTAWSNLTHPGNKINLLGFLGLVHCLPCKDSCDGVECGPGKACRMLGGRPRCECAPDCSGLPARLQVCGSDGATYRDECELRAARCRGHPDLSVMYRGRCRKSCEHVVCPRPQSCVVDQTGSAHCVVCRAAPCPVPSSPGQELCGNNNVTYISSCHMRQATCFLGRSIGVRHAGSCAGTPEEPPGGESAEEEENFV
The target of experiment [9] is Dickkopf-related protein 1 (Homo sapiens) (UniProt O94907). The experiment is described as follows: small molecules binding DKK1 protein – biochemical, small-molecule microarray, 635 nm fluorescence scan, primary screen (AID 1106).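 Also: score merges emission near 667 nm with signal to noise over three replicate slides.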 Particulars: higher = more signal.
Dickkopf-related protein 1 (Homo sapiens), sequence (O94907 whole entry, looked up): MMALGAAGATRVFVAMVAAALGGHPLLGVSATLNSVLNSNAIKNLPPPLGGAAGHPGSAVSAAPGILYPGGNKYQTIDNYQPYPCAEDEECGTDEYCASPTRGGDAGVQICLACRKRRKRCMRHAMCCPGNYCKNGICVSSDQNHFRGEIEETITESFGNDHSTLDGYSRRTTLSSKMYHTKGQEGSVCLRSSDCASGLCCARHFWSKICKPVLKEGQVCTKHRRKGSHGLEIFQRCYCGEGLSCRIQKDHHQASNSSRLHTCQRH
In experiment [10] the test system is Inhibin beta A chain (activin A). The experiment is described as follows: small molecules binding activin A – biochemical, small-molecule microarray, 635 nm fluorescence scan, primary screen (AID 1107).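 Also: mouse activin A protein probed at 4.33 µg/mL on printed slides; score merges bound-protein fluorescence near 667 nm with spot signal-to-noise.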 The settings on record: INHBA, higher = more signal.
For experiment [11], the system named is Human papillomavirus type 1a protein E7 (residues 44-93). The experiment is described as follows: small molecules binding HPV E7 44-93 – biochemical, small-molecule microarray, residues 44-93, 635 nm fluorescence, primary screen (AID 1108).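 Also: E7 fragment applied at 1 µg/mL in TBST for 1 h at 4 C; score combines spot fluorescence with its signal to noise ratio.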 The settings on record: fluorescence 635 nm, higher = more signal.
The nature of experiment [12]: hepatitis C replication reporter changes, two-sided – Huh7 cells, luciferase reporter, HCV replication inhibitor project, primary screen (AID 1109).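 Also: huh7 hepatoma cells harbouring a luciferase neomycin HCV replicon reporter; luciferase luminescence as measure of HCV replicon replication; test concentration not given here.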 Particulars: Huh7 HCV replicon luciferase reporter, 48 h; higher = more signal.
Experiment [13] addresses Left-right determination factor 2 (Homo sapiens) (UniProt O00292). The experiment is described as follows: small molecules binding LEFTY2 protein – biochemical, small-molecule microarray, 635 nm fluorescence scan, primary screen (AID 1110). Particulars: higher = more signal.
The target of experiment [14] is Calmodulin-1 (Homo sapiens) (UniProt P0DP23). The experiment is described as follows: small molecules binding calmodulin-1 with EGTA – biochemical, small-molecule microarray, Cy5-labelled CALM1, profiling panel (AID 1111).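 Also: labelled calmodulin applied in Tris saline Tween buffer holding calcium plus EGTA and DTT.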 Particulars: Cy5-CALM1 binding fluorescence, higher = more signal.
Experiment [15] has the same target. The experiment is described as follows: small molecules binding Ca-loaded calmodulin-1 – biochemical, small-molecule microarray, Cy5-labelled CALM1, plus calcium, artefact control for SMM control-protein annotation, profiling panel (AID 1112).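 Also: score merges spot fluorescence with signal to noise from triplicate slides.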 The settings on record: Cy5-CALM1 binding fluorescence, higher = more signal.
Experiment [16] in a line: probe aWnt5a binding to arrayed compounds – biochemical, biotinylated probe, 635/667 nm fluorescence, primary screen (AID 1113).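 Also: score merges 667 nm fluorescence intensity with signal-to-noise per printed feature.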 The settings on record: small-molecule microarray, higher = more signal.
The nature of experiment [17]: probe aShh binding to arrayed compounds – biochemical, biotinylated probe, 635/667 nm fluorescence, primary screen (AID 1114).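 Also: probe is biotin-labelled aShh protein from a stem cell growth factor screen; measures binding of labelled protein to compounds printed on the slide; score merges feature fluorescence at 667 nm with signal-to-noise.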 The settings on record: small-molecule microarray, higher = more signal.
Experiment [18] can be described thus: probe aNog binding to arrayed compounds – biochemical, biotinylated probe, 635/667 nm fluorescence, primary screen (AID 1115).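 Also: probe is biotinylated aNog protein used at 0.15 µg/mL for 1 h at 4 C; z-score combines 667 nm fluorescence of each spot with its signal to noise.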 Particulars: small-molecule microarray, higher = more signal.
Experiment [19] addresses Torsin-1A-interacting protein 1 (Homo sapiens) (UniProt Q5JTV8). Nature of the experiment: compound microarray binding of lysate hLAP1 – cell lysate, small-molecule microarray, COS7 lysate, 635/667 nm fluorescence, primary screen (AID 1116). Particulars: 635 nm fluorescence, higher = more signal.
The target of experiment [20] is Alpha-bungarotoxin (Bungarus multicinctus) (UniProt P60615). Nature of the experiment: compounds binding labelled alpha-BTX control protein – biochemical, small-molecule microarray, Alexa647 label, 635/667 nm fluorescence, artefact control for SMM control protein annotation, profiling panel (AID 1117). Particulars: alpha-BTX-A647 binding fluorescence, higher = more signal.
Alpha-bungarotoxin (Bungarus multicinctus), sequence (P60615 whole entry, looked up): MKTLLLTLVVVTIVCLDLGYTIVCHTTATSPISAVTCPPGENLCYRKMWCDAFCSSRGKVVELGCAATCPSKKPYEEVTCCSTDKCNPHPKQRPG

Fibroblast growth factor 10 (Homo sapiens), sequence (O15520 whole entry, looked up): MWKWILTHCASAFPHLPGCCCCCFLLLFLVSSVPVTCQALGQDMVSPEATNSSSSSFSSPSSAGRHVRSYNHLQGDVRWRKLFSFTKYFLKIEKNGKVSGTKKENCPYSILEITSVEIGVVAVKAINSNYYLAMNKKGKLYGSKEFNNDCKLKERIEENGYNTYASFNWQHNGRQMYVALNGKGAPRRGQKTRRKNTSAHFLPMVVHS
Left-right determination factor 2 (Homo sapiens), sequence (O00292 whole entry, looked up): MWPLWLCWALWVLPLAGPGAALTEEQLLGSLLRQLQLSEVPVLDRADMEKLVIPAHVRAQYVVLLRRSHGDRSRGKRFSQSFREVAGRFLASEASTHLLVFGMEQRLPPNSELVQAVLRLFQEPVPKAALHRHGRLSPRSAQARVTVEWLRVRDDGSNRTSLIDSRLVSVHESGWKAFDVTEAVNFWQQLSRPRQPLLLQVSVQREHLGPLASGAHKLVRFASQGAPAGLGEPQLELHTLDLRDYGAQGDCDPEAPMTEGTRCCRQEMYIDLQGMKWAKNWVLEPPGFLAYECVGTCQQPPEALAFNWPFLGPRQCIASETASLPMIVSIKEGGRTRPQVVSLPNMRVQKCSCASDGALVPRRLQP
Torsin-1A-interacting protein 1 (Homo sapiens), sequence (Q5JTV8 whole entry, looked up): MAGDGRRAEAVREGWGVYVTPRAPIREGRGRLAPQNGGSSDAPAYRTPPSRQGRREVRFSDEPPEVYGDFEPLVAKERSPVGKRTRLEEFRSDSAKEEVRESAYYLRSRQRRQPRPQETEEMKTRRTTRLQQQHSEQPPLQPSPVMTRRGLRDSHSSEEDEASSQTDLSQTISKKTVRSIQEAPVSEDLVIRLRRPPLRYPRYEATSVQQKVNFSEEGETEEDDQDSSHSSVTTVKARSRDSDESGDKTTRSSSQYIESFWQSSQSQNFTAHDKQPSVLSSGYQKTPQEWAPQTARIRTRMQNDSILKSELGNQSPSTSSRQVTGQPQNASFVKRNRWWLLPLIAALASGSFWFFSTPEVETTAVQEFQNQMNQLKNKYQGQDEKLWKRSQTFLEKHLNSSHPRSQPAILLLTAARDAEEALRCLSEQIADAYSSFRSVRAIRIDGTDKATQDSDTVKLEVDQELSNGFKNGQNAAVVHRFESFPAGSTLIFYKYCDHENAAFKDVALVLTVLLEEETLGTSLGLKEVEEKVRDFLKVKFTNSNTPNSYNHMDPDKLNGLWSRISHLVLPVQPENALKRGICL

As to `C=C(COC)/C(=C/C[C@H](OC(C)=O)c1cccc(OCCO)c1)c1cc(C(=O)OC)ccc1OC`, the composite z-score was 0.84 in experiment [1]; 0.0919 in [2]; -0.143 in experiment [3]; 1.21 in experiment [5]; 0.656 in [6]; 0.0086 in [7]. Further, the composite z-score is 1.33 in experiment [8]; 1.47 in experiment [9]; 0.981 in [10]; -0.109 in [11]; 0.38 in experiment [13]; -0.547 in experiment [14]. In addition, the composite z-score in experiment [15] was -0.377; in [16], -0.0556; in experiment [17], -0.0146; in experiment [18] it was -0.201; in experiment [19] it was 0.188; in experiment [20], -0.284. Moreover, the z-score in experiment [4] is -4.8 (inactive); in experiment [12], -4.08.

On to `NCCCCCCNC(=O)[C@@H]1C[C@@H]2C(=O)N[C@@H](Cc3ccccc3)C(=O)N2[C@@H]1c1ccc(O)cc1`, for which the composite z-score stood at 0.791 in experiment [1]; 0.678 in experiment [2]; 0.709 in experiment [3]; 0.25 in experiment [5]; 0.717 in [6]; 0.0626 in experiment [7]. Moreover, the composite z-score in experiment [8] stood at 0.367; in experiment [9] it was 0.627; in [10], 1.15; in experiment [11], 1.12; in [13], 0.093; in experiment [14], 2. For the same compound, the composite z-score in [15] was 1.32; in [16] it was -0.11; in experiment [17], 0.318; in experiment [18] it was 0.075; in experiment [19], 0.526; in experiment [20], 1.3. Also, the z-score was -0.573 (inactive) in experiment [4] and 0.355 in [12].

In the case of `CCCNC(=O)[C@@H]1c2ccccc2C(=O)N(Cc2cc(C(F)(F)F)cc(C(F)(F)F)c2)[C@H]1c1ccc(CO)cc1`, the composite z-score is 1.23 in experiment [1]; 0.829 in [2]; 0.803 in experiment [3]; 0.238 in [5]; 0.459 in experiment [6]; -0.112 in experiment [7]. Besides, the composite z-score in experiment [8] is 0.268; in experiment [9] it was -0.196; in experiment [10] it was 0.0686; in [11], 0.35; in [13] it was -0.402; in experiment [14] it was 0.394. The composite z-score is 0.544 in experiment [15]; -0.146 in [16]; 0.188 in [17]; 0.527 in experiment [18]; 0.238 in experiment [19]; 1.22 in [20]. The z-score is -0.443 (inactive) in [4] and -0.392 in [12].

Regarding `CO[C@H]1O[C@H](CO)[C@@H](OC(=O)CCc2ccccc2)[C@@H]2OC(=O)[C@H](Cc3ccccc3)C/C=C/C[C@@H](Cc3ccccc3)C(=O)O[C@@H]12`, the composite z-score in [1] was 0.489; in experiment [2] it was -0.332; in [3] it was 0.268; in experiment [5], -0.135; in experiment [6], -1.24; in experiment [7] it was -0.938. Also, the composite z-score was -0.861 in [8]; -0.844 in [9]; 1.17 in [10]; -0.673 in experiment [11]; -0.0637 in experiment [13]; -0.879 in [14]. The composite z-score is -0.123 in experiment [15]; -0.106 in experiment [16]; -0.471 in [17]; 0.248 in experiment [18]; 0.108 in experiment [19]; -0.75 in experiment [20]. The z-score in experiment [4] is -0.87 (inactive); in [12], -1.31.

Turning to `CC(=O)OC(C/C=C\B1OC(C)(C)C(C)(C)O1)c1ccccc1` (stereo not given), the composite z-score was -0.552 in experiment [1]; -0.264 in experiment [2]; 0.281 in experiment [3]; -0.704 in experiment [5]; -0.138 in experiment [6]; 0.247 in [7]. In addition, the composite z-score in experiment [8] is 0.173; in experiment [9] it was 0.0618; in experiment [10], 1.38; in experiment [11] it was -0.328; in experiment [13], 0.149; in [14] it was -1.33. In addition, the composite z-score in experiment [15] was -0.664; in experiment [16], -0.152; in experiment [17], -0.0813; in experiment [18] it was -0.405; in [19] it was -0.0001; in experiment [20] it was -0.236. Further, the z-score was -2.42 (inactive) in experiment [4] and 0.386 in experiment [12].
